In the supplement of paper PMC11732987, “Enantioselective OTUD7B fragment discovery through chemoproteomics screening and high-throughput optimisation” (Communications Chemistry, 2025):

Legend:
Test in all cases: log2 ratio of Biotin-Ahx-Ub-VS probe labelling (fragment/DMSO); higher = less target engagement (more negative = stronger competition), active = hit call of the paper (q ≤ 0.05, log2 ratio ≤ -1)
Settings in all cases: compound concentration: 200 uM; treatment time: 3 h
OTUD6B = molecular target: T1, OTUD6B (UniProt Q8N6M0)
T1 sequence (whole entry): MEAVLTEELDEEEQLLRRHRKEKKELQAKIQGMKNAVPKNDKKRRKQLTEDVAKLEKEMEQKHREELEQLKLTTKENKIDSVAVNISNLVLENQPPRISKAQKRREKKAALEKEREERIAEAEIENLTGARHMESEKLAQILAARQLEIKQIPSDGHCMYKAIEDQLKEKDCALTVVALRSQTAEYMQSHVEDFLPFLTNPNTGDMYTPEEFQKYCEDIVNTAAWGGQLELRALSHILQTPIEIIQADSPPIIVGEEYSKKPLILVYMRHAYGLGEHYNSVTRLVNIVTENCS
Procedure, shortened: (§1)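 Fragment (200 µM) or vehicle was incubated for 3 h with triplicate HEK293T lysate samples of 495 µg, which were then treated with Biotin-Ahx-Ub-VS at 0.5 µM final for 1 h. Labelled DUBs were enriched on NeutrAvidin, digested with LysC and trypsin, and analysed by diaPASEF LC-MS/MS. Values are average log2 fragment/vehicle ratios from an unpaired t-test on global-median-normalised Spectronaut label-free quantities, using proteins with ≥2 unique peptides.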

OTUD7B = molecular target: T2, OTUD7B (UniProt Q6GQQ9)
T2 sequence (whole entry): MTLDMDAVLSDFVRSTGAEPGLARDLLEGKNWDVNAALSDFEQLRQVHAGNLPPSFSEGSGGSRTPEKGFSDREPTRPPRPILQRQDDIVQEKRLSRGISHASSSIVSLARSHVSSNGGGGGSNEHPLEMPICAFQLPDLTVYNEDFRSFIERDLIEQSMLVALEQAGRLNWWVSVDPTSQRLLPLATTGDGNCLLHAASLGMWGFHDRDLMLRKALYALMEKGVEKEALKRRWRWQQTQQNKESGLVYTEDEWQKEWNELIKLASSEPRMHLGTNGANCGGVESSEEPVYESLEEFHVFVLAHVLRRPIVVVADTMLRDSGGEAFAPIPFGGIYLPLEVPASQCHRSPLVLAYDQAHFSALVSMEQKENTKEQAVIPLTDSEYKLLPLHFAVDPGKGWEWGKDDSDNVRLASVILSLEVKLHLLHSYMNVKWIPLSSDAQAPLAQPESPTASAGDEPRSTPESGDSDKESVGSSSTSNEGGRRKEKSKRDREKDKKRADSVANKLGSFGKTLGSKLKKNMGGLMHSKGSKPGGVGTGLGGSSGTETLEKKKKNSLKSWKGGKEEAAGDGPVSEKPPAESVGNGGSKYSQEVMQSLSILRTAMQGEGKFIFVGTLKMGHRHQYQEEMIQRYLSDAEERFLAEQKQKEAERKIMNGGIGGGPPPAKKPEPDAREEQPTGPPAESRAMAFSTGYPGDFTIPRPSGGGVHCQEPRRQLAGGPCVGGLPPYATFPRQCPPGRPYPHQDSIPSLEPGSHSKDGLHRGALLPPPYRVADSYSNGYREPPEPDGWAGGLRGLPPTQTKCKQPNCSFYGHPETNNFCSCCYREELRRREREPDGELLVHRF
Procedure, shortened: as §1

PRPF8 = PRPF8 (UniProt Q6P2Q9)
Procedure, shortened: as §1

PSMD7 = molecular target: T3, PSMD7 (UniProt P51665)
T3 sequence (whole entry): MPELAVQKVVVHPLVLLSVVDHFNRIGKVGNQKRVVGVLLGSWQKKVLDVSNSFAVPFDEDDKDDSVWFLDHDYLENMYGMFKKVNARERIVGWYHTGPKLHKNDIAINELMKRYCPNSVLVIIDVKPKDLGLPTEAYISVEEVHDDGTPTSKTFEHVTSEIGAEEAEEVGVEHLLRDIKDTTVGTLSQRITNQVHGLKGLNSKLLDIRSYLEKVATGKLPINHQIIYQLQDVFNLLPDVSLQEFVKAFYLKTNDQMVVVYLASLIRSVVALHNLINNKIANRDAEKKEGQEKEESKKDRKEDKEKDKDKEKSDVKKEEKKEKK
Procedure, shortened: as §1

UCHL1 = UCHL1 (UniProt P09936)
Chain of UCHL1 (P09936 whole entry, looked up): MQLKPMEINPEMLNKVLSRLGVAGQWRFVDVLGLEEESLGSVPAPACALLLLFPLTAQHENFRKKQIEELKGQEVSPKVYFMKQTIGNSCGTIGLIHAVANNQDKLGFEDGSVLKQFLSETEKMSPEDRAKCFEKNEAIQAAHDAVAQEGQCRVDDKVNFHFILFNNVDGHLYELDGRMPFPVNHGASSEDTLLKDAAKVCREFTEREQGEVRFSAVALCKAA
Procedure, shortened: as §1

UCHL3 = molecular target: T4, UCHL3 (UniProt P15374)
T4 sequence (whole entry): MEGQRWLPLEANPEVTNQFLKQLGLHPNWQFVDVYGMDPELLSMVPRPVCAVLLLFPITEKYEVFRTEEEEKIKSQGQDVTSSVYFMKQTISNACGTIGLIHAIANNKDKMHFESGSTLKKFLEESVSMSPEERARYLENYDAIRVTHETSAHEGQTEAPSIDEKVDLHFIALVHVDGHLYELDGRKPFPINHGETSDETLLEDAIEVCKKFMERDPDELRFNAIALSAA
Procedure, shortened: as §1

UCHL5 = molecular target: T5, UCHL5 (UniProt Q9Y5K5)
T5 sequence (whole entry): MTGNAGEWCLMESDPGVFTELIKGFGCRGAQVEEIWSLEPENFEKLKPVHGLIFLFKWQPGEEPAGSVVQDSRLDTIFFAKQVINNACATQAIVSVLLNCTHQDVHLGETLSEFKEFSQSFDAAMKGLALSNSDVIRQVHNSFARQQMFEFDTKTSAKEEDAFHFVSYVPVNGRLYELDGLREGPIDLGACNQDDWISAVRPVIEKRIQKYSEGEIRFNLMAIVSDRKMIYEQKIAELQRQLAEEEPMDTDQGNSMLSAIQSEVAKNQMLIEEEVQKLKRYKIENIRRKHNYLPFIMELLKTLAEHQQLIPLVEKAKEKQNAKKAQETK
Procedure, shortened: as §1

USP10 = USP10 (UniProt Q14694)
Chain of USP10 (Q14694 whole entry): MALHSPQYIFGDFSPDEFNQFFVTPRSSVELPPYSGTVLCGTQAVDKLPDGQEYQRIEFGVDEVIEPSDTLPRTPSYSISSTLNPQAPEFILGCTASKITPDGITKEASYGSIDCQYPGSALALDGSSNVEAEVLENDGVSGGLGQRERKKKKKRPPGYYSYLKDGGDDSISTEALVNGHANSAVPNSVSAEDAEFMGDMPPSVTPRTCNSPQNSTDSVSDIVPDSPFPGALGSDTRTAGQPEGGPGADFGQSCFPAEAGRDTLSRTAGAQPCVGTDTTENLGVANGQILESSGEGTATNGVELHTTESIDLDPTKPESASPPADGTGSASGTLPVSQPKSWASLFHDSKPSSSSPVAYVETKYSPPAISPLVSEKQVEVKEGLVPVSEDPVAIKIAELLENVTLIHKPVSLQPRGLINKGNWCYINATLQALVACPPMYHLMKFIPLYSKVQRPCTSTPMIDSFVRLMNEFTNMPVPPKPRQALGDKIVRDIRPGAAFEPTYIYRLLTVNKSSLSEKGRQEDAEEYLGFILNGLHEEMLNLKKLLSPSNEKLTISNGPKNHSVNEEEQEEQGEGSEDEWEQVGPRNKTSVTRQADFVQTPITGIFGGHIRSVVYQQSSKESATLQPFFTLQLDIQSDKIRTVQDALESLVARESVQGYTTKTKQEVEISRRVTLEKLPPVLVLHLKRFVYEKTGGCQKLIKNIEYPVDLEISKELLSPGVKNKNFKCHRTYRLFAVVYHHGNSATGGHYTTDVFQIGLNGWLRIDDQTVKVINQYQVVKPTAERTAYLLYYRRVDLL
Procedure, shortened: as §1

USP15 = molecular target: T6, USP15 (UniProt Q9Y4E8)
T6 sequence (whole entry): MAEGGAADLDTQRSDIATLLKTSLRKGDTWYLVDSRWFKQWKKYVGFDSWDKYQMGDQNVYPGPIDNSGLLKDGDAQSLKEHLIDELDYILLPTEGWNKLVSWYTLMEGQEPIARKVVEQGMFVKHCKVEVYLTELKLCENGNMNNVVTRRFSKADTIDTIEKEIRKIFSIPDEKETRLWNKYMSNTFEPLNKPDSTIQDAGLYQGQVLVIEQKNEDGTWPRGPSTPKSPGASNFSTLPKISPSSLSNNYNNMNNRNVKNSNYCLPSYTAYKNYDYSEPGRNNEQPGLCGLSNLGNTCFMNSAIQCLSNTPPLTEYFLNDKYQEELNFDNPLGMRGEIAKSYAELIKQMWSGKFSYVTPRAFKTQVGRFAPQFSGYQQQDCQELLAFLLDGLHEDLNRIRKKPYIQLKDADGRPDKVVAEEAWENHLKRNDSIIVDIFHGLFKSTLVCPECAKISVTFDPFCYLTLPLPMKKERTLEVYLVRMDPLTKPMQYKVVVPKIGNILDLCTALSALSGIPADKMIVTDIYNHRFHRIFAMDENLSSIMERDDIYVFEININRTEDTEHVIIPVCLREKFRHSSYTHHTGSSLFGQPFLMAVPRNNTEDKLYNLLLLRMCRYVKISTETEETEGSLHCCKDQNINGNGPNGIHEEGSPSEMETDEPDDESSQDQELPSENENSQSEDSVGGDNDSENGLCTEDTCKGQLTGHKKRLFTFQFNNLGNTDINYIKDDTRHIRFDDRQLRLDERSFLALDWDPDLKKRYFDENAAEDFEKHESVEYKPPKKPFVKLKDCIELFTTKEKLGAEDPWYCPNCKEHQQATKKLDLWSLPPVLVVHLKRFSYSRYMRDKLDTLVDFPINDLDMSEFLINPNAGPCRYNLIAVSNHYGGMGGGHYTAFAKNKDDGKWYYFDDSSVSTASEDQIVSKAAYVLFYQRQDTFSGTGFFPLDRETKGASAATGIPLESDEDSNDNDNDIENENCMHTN
Procedure, shortened: as §1

USP16 = USP16 (UniProt Q9Y5T5)
Chain of USP16 (Q9Y5T5 whole entry, looked up): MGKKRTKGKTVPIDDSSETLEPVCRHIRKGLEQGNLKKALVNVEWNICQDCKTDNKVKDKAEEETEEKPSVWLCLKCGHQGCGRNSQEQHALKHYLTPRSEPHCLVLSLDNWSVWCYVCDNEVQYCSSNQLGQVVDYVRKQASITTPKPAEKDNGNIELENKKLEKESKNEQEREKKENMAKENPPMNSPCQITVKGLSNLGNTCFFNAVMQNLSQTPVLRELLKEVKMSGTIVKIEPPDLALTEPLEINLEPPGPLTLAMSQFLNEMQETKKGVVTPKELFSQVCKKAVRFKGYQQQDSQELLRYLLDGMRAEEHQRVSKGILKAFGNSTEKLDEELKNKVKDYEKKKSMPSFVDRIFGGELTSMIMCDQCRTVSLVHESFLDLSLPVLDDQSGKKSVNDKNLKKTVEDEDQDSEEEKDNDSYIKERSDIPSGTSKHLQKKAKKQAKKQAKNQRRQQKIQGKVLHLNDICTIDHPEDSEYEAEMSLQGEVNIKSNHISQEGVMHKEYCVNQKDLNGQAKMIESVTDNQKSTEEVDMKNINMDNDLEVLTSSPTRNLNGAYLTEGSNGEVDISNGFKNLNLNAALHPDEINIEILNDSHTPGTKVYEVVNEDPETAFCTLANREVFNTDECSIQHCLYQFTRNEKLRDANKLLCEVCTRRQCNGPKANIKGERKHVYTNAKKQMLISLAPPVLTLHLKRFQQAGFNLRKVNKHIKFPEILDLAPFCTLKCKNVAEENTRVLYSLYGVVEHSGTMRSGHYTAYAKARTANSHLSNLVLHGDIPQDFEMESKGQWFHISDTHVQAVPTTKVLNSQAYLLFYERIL
Procedure, shortened: as §1

Measured: log2 ratio of Biotin-Ahx-Ub-VS probe labelling

NS(=O)(=O)c1ccc(Cl)c(NC(=O)CCl)c1
inactive: OTUD6B -0.573 | PRPF8 -0.153 | PSMD7 -0.125 | UCHL3 0.209 | UCHL5 -0.489 | USP10 -0.299 | USP15 -0.166 | USP16 0.0198
active: OTUD7B -1.63 | UCHL1 -1.51
